± gives the standard deviation of the averaged measurements. In all, about 33,000 sequences were measured (“E-score (dimensionless, -0.5 to 0.5)”: median about -0.049, highest 2% from about 0.37 on). What follows is part of a selection rich in the highest values, with near analogues and random picks from the rest.

This experiment concerns T1, PmTbr T-box DNA-binding domain (GST fusion).
T1 sequence: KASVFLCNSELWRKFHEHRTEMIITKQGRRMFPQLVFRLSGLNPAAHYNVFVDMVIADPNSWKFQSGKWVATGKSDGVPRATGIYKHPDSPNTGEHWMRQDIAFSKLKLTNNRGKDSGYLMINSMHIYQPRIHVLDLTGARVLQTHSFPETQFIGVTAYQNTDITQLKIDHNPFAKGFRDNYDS
The experiment can be described thus: PBM E-score of 8-mer (E-score (dimensionless, -0.5 to 0.5)); Tbr is Tbrain of the sea star Patiria miniata (Pm) or the sea urchin Strongylocentrotus purpuratus (Sp); higher = stronger binding preference. The settings on record: the construct has about 5 more residues each side. A digest of the protocol:
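Each ungapped 8-mer received an enrichment E-score from the Universal PBM Analysis Suite, averaged over duplicate arrays. The proteins were Tbr T-box DNA-binding domains, covering the whole T-box plus about five flanking residues, fused to GST and expressed in BL21 E. coli at 20 °C before glutathione affinity purification. Universal Agilent oligonucleotide arrays were made double-stranded by primer extension and incubated with 200 nM protein in PBS (pH 7.5). The arrays were then scanned and quantified, and every 8-mer was scored from probe intensities.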
On to ATGGGTAC, for which the “PBM E-score of 8-mer” value was found to be -0.173 ± 0.035.

As for GTGTCGAA, the “PBM E-score of 8-mer” value stood at 0.38248 ± 9.9e-05. To AGGTGGAG belongs 0.141 ± 0.0032; to AACAGGTA, 0.126 ± 0.015; to ACGGGCAA, -0.133 ± 0.057. The value for ATTGACAG was 0.15 ± 0.052; that for CCAGGTCC was -0.114 ± 0.039. For the sequence AGTTGTGA, the “PBM E-score of 8-mer” value came out at 0.387 ± 0.017.

Take AAGAGTGT: the “PBM E-score of 8-mer” value is 0.289 ± 0.055. Regarding AATGACGG, the “PBM E-score of 8-mer” value turned out to be -0.0819 ± 0.0024. To GATTCAGA belongs -0.206 ± 0.0085; to AGCACTTC, 0.313 ± 0.012. To CACACACG belongs 0.181 ± 0.059; to ATTCCTCC, -0.291 ± 0.034; to CTTTTAGC, 0.22 ± 0.074.

On to AAGGTGGT, for which the “PBM E-score of 8-mer” value is 0.3415 ± 0.002.

As for CACATTGG, the “PBM E-score of 8-mer” value amounted to 0.281 ± 0.053. The value for GAGTGCGA was 0.4088 ± 0.00055; that for GCAGAAAA was -0.0494 ± 0.066. The value for ATGTGACC was 0.112 ± 0.052; that for CCCCTCTA was -0.143 ± 0.088.

With AACCTTCG, the “PBM E-score of 8-mer” value was found to be -0.135 ± 0.0027. Turning to ATCAGGTA, the “PBM E-score of 8-mer” value was found to be -0.0936 ± 0.033.

As to AGCTGTTG, the “PBM E-score of 8-mer” value is 0.2441 ± 0.0021.

Turning to ACCGCAGA, the “PBM E-score of 8-mer” value amounted to -0.332 ± 0.019. The value for GGTGAGAA was 0.4754 ± 0.0012; that for ATGCGATC was -0.0333 ± 0.042; that for AGACACCC was 0.259 ± 0.023. The value for ATTACACC was 0.349 ± 0.0023; that for AGTGCGAA was 0.4725 ± 0.00067. In the case of AAACATTG, the “PBM E-score of 8-mer” value is -0.0327 ± 0.00054. To ATTTCCCG belongs -0.133 ± 0.0071; to ATGTGACG, 0.31 ± 0.02; to ACACCCGA, 0.422 ± 0.012.

As for AACACCAG, the “PBM E-score of 8-mer” value is 0.335 ± 0.022.

Regarding GACACTCC, the “PBM E-score of 8-mer” value was determined as 0.336 ± 0.029. To AGTGTCAC belongs 0.449 ± 0.0029; to AGTAACAC, 0.393 ± 0.025. The value for CAAGGTGC was 0.4331 ± 0.00078; that for GCTTTACC was -0.126 ± 0.066. The value for AAAGTGCG was 0.315 ± 0.013. On to GCCACCTA, for which the “PBM E-score of 8-mer” value was 0.336 ± 0.033. The value for GGTGGGCA was 0.0512 ± 0.038; that for CGTGTTAG was 0.354 ± 0.01. As to CGGATGCC, the “PBM E-score of 8-mer” value is -0.239 ± 0.09. To AGAGTACC belongs -0.132 ± 0.064. To CTCTCACC belongs 0.383 ± 0.0077. To CCACGTGC belongs 0.149 ± 0.013; to AGCTGTGC, 0.182 ± 0.0098. On to CACCTTTA, for which the “PBM E-score of 8-mer” value was 0.404 ± 0.013. For the sequence GAGAGATA, the “PBM E-score of 8-mer” value was -0.0805 ± 0.045. The value for TTAGTGAA was -0.048 ± 0.037; that for TCACCACA was 0.204 ± 0.054. The value for ATTGTTAC was 0.194 ± 0.057. For the sequence ACGCCTGG, the “PBM E-score of 8-mer” value was 0.236 ± 0.015. To ACTGTTAA belongs 0.21 ± 0.045. For AAAGACTC, the “PBM E-score of 8-mer” value was -0.156 ± 0.018. To CAAGGTTC belongs 0.0603 ± 0.055; to GATGTGAC, 0.308 ± 0.017. In the case of GAGGAGAA, the “PBM E-score of 8-mer” value was found to be -0.158 ± 0.088. The value for CTCACATA was 0.0666 ± 0.017. To CACCTGCA belongs 0.4 ± 0.0099; to CGGTATAC, -0.0592 ± 0.023; to CGTTAGCA, 0.394 ± 0.012.

Regarding CAGACAGC, the “PBM E-score of 8-mer” value is 0.0475 ± 0.042. To CTCCTGCC belongs -0.0358 ± 0.0023; to ACTCACTA, 0.144 ± 0.02.

Turning to GTCTCACA, the “PBM E-score of 8-mer” value was 0.392 ± 0.019. For the sequence GATTCACA, the “PBM E-score of 8-mer” value worked out at 0.38 ± 0.041. To ATGTGTTC belongs 0.156 ± 0.025.

AACCTGTA: the “PBM E-score of 8-mer” value stood at -0.252 ± 0.046.

In the case of AGGATCAT, the “PBM E-score of 8-mer” value was determined as -0.151 ± 0.0099. To GGCGTGAC belongs 0.386 ± 0.017; to ATGGTGCG, 0.187 ± 0.036. To AACCTTGC belongs 0.060455 ± 2.1e-05. ATGTGCCA: the “PBM E-score of 8-mer” value amounted to 0.375 ± 0.0048. To CGCGAAAA belongs 0.359 ± 0.019; to CCTGACAA, 0.207 ± 0.027; to TAGCTCAA, -0.184 ± 0.04. The value for CACCTCAG was 0.42 ± 0.0057; that for CCAGGTGA was 0.339 ± 0.023. Consider AGCCAGAG, for which the “PBM E-score of 8-mer” value was -0.0902 ± 0.046.

As for CGTGAAAA, the “PBM E-score of 8-mer” value came out at 0.338 ± 0.026. To CTTGGCAC belongs 0.352 ± 0.016; to AGGACCAC, -0.253 ± 0.12; to GGCATGAA, -0.0787 ± 0.006.
